Screens (PubChem BioAssay)
TRPML1 agonist – agonists of human TRPML1 channel; activation, % (test concentration not listed); TRPML1-expressing cells, Ca2+ dye fluorescence, FDSS; AID 624414; 0.12% of 410,000 active; in the data active means activation above about 50%; inconclusive means mostly about 30% to 49%; further: 0% is about no effect
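TRPML1-DL cells, Tet-induced overnight (~16 h, 37 degrees C), loaded 45-90 min at room temperature with Ca8 no-wash calcium dye plus quencher. FDSS fluorescence: 10 s baseline, compound pin-transfer, 110 s agonist read, then EC80 54-4 (4uM final) and 110 s antagonist read.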
TRPV1 agonist – activates the human vanilloid receptor TRPV1; Q8NER1; TRPV1-expressing cells, Fluo-8 calcium influx, agonist mode; activation, % at 8.33 µM; 0.19% of 320,000 active; in the data active means activation above about 80%; inconclusive means between about 30% and that limit; further: 0% is about no effect
Target sequence (Q8NER1 whole entry, looked up): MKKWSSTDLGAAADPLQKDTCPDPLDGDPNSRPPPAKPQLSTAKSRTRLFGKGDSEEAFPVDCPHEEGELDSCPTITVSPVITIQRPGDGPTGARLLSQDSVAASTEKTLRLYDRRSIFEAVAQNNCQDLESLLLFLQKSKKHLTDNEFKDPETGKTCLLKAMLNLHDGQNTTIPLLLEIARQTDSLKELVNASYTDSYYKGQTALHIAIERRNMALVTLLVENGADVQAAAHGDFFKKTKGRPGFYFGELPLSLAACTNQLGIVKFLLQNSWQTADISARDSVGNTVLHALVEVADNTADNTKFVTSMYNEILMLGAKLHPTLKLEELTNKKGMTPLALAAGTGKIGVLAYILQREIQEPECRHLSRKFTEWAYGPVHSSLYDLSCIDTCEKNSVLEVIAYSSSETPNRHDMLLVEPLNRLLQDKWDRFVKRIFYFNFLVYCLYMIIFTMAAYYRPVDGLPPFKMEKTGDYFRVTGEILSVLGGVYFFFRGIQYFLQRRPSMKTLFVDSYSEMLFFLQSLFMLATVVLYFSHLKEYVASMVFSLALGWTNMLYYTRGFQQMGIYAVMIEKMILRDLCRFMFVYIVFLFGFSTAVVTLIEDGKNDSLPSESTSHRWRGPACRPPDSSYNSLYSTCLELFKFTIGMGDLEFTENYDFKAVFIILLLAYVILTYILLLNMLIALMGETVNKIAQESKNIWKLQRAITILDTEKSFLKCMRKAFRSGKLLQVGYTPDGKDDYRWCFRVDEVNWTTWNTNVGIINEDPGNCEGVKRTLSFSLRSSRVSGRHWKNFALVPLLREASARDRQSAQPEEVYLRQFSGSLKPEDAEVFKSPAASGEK
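TRPV1-expressing cells were cultured overnight at 35.5C and loaded with Fluo-8 calcium dye for 40 to 90 min at room temperature. After a 10 s baseline, compound was added and calcium influx was read kinetically for 3 min (ex 480/em 520 nm).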
RGS4 inh – human RGS4 inhibition | P49798 | Transcreener GDP fluorescence polarization, RGS4-accelerated GTP hydrolysis | Potency, µM (doses to about 114 µM), for inactives: top-dose activity change, negative = inhibition, hits mostly inhibitors | 0.039% of 390,000 active | AID 504845; further: potency means the concentration at half of the fitted maximal effect; on the % scale 0 is the no-effect control and ±100 the full control effect; nearly all actives have a fitted effect of over 75% in size
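MLSMR compounds (23 nl, pin-transferred) preincubated 10 min at room temperature with a 500nM (2x) first reagent, then RGS4 at 900nM (2x) plus Transcreener GDP mix added; fluorescence polarization (620/688 nm) read before and after 90 min at 30 °C.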
TRPV1 PAM – enhances activation of the human vanilloid receptor TRPV1. potentiation, % at 8.33 µM. Q8NER1. TRPV1-expressing cells, Fluo-8 calcium influx, capsaicin EC20 potentiation. 0.02% of 320,000 active. AID 540277; in the data active means potentiation above about 80%; inconclusive means between about 30% and that limit; further: 0% is about no effect
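TRPV1-expressing cells were cultured overnight at 35.5C and loaded with Fluo-8 calcium dye for 40 to 90 min at room temperature. After a 10 s baseline, compound was added and calcium influx was read kinetically for 3 min (ex 480/em 520 nm).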
TRPML1 blocker – inhibitors of human TRPML1 channel; activity change, negative = inhibition, % (concentration not given with the values); TRPML1-inducible cells, Ca2+ dye fluorescence, FDSS; stronger effect = lower value; inhibition of EC80 agonist-evoked calcium signal; 0.02% of 390,000 active; AID 624415; in the data active means activity change below about -50%; inconclusive means between about -30% and that limit;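 further: stimulus is agonist 54-4 at its EC80 concentration; on the % scale 0 is the no-effect control and ±100 the full control effect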
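TRPML1-DL cells, Tet-induced overnight (~16 h, 37 °C) at 1,500 cells/well, were loaded with Ca8 no-wash dye plus quencher for 45-90 min at room temperature. Compounds were pinned during FDSS kinetic reading; agonist 54-4 at EC80 (4 uM final) then added.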
A-T KAP1 phos – potential ataxia-telangiectasia treatment; F2112 A-T fibroblasts, KAP-1 phosphorylation AlphaLISA; neocarzinostatin DNA damage 30 min before lysis; Potency, µM (doses to about 57.5 µM), without a hit: at the top dose activation, hits mostly activators; 0.19% of 320,000 active; AID 485349; further: potency means the concentration at half of the fitted maximal effect; % of control where 0% means no effect; nearly all actives have a fitted effect of over 45% in size
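ATM-like activity read as KAP-1 phosphorylation via AlphaLISA donor/acceptor antibody pairs after lysis and 6 hr at 25C. Cells were ATM-null patient fibroblasts (F2112, hTERT), dosed 60 min, then exposed to the DSB inducer NCS for 30 min.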
Numbers without * were called inactive; ? = inconclusive; . = not tested or not shown. An excerpt weighted towards active compounds, which were near 0.5% of everything screened. Unless noted, the call rests on the fitted dose curve; in most records, active means well fitted curve in the direction sought with a large enough effect; inconclusive means small, poorly fitted or top-dose-only effect, or another doubt; inactive means no such curve, though single readings can be large; an effect the other way counts as inactive or inconclusive.

SMILES | TRPML1 agonist | TRPV1 agonist | RGS4 inh | TRPV1 PAM | TRPML1 blocker | A-T KAP1 phos
C[C@@H]1C[C@H]2OC(=O)C3(CO3)[C@H]2[C@H](O)[C@]2(C)C(=O)C3OC3[C@@H]12 (stereo partly specified) | . | 2 | . | 13 | . | 10%
COc1cc(/C=C/[N+](=O)[O-])ccc1O | 4 | -1 | ? | 11 | 7 | 16%
CCN(CC)c1ccc(/C=C/[N+](=O)[O-])cc1 | 71* | ? | ? | -6 | 1 | 29%
CC(C)(C)P(=O)(N1CCOCC1)N1CCOCC1 | 0 | 0 | -34% | 7 | -6 | 1%
O=C(O)c1nonc1-c1nonc1C(=O)O | 1 | -2 | -5% | -30 | 0 | -4%
COCCNC(=O)Cn1cc(/C=C2\C(=O)NC(=O)N(c3ccccc3F)C2=O)c2ccccc21 | 1 | -1 | ? | -6 | -9 | 13%
C=C1C(=O)O[C@@H]2C[C@@H](C)[C@@H]3C=CC(=O)[C@@]3(C)[C@@H](O)[C@H]12 | 0 | -4 | 21µM* | ? | 6 | 48%
